Hit rate of the full screen: of about 69,000 compounds, fewer than 10 were called active. About 100% were inconclusive and are not listed. The rule behind the calls is not given here. The list shows a part of the results.

The target of this assay is UDP-N-acetylglucosamine--peptide N-acetylglucosaminyltransferase 110 kDa subunit (Homo sapiens) (UniProt O15294). Kind of assay: O-Glc NAc Transferase (sOGT). To be noted: sOGT fluorescence polarization UDP-GlcNAc probe displacement. From the text: NIH Molecular Libraries Screening Centers Network [MLSCN]
Chain of UDP-N-acetylglucosamine--peptide N-acetylglucosaminyltransferase 110 kDa subunit (Homo sapiens) (O15294 whole entry, looked up): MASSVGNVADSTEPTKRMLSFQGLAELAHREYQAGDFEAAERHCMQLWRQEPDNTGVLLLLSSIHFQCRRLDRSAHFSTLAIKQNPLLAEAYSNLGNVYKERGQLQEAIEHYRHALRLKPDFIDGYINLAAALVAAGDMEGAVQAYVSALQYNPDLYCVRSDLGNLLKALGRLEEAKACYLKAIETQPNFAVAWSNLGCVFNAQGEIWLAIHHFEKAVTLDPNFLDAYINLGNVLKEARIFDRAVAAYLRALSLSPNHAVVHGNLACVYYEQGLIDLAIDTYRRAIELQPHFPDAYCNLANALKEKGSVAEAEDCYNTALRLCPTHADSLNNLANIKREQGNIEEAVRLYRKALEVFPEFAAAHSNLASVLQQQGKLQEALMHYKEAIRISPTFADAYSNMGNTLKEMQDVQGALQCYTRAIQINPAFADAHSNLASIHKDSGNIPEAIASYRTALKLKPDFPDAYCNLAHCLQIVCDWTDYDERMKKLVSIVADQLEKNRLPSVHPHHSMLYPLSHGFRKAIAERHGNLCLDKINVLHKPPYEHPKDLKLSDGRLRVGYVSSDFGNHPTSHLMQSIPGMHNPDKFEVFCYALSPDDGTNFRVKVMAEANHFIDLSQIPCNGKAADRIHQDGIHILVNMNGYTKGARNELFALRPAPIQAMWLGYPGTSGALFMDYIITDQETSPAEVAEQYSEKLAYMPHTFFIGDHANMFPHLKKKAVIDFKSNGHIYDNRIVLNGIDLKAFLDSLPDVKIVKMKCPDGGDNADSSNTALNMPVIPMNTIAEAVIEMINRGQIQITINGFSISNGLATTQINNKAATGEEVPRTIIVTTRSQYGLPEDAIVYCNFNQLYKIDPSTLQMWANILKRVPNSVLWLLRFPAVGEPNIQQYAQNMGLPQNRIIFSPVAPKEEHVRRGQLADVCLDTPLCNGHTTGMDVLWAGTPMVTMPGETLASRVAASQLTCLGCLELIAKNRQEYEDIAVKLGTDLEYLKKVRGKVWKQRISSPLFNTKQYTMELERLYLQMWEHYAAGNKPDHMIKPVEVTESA
NIH Chemical Genomics Center [NCGC]
Suzanne Walker [Harvard Medical School]
OGT is the sole enzyme that mediates the attachment of O-GlcNAc groups to serine and threonine residues in the nucleus and cytoplasm of eukaryotic cells, and no specific inhibitors are known. This type of glycosylation is involved in signal transduction and plays a key role in many essential cellular processes. High O-GlcNAc levels have been correlated to insulin resistance and type 2 diabetes. In addition to elucidating the role of O-GlcNAc in cellular processes, inhibitors of OGT might be useful in studying and perhaps treating type 2 diabetes. Since HTS-amenable direct assay for OGT activity is currently unavailable, a simpler substrate-displacement screen was performed. The signal measured is based on the change in fluorescence polarization of a fluorescein-labeled UDP-GlcNAc upon displacement from its complex with OGT. Recombinant truncated version of the enzyme, sOGT, as well as labeled probe, were made available by Suzanne Walker and Benjamin Gross, Harvard Medical School. […]
Three uL of reagents were dispensed to 1536-well Greiner black plates. […] The plates were incubated for 15 min at room temperature, and then read on ViewLux (Perkin-Elmer) High-throughput CCD imager using fluorescein polarization filter set and 45 seconds exposure time. […]
(Polarisation of emitted light reports the rotation of a fluorescent probe.)
As to `O=C1CCCN1CC#CCN1CCCC1`, the Potency is 29.9 µM (active).

Values taken from PubChem BioAssay AID447 (National Center for Advancing Translational Sciences (NCATS), 2006).
